# Screening data (PubChem BioAssay)
# PI5P4Ka inh – qHTS for Inhibitors of phosphatidylinositol 5-phosphate 4-kinase (PI5P4K); PI5P4Kalpha enzyme, ADP-Glo luminescence, 60 min; hits give low values; 1.2% of 330,000 active; max response, %; AID 652105, 2013; Phosphatidylinositol 5-phosphate 4-kinase type-2 alpha (Homo sapiens), P48426; active = max response of -50% or lower; inconclusive = between -30% and -50%; inactive = -30% or higher; also: value at the top dose of about 77 µM; % is scaled to controls: 0 for no effect and ±100 for the full control effect
#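 Quantitative HTS of the MLSMR library against PI5P4Kalpha with substrate. ATP added last at 5 microM final; room temperature, 60 minutes. Remaining ATP depleted, ADP converted and read as luminescence.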
# Pol eta inh – qHTS for Inhibitors of Polymerase Eta; recombinant Pol eta, fluorescent DNA replication assay; Potency, µM (titrated, usually from 114 µM), inactives show at the highest dose activity change, negative = inhibition, actives largely listed as inhibitors; 1.2% of 390,000 active; AID 588591, 2011; also: potency is read from the fitted curve at half-maximal effect; % is scaled to controls: 0 for no effect and ±100 for the full control effect
#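 Pol eta (10 nM) was preincubated with compounds for 15 min at room temperature, after which fluorescent replication substrate (50 nM final) was added to start the reaction. Fluorescence was read kinetically at 0 and 10 min.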
# Pol iota inh – qHTS for Inhibitors of Polymerase Iota | DNA polymerase iota (Homo sapiens), Q9UNA4 | Pol iota fluorescent replication assay, 10 min | Potency, µM (top dose mostly 115 µM), without a hit: at the top dose activity, negative = inhibition, actives largely listed as inhibitors | 1% of 390,000 active; also: potency is read from the fitted curve at half-maximal effect
#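 Pol iota at 10 nM preincubated 15 min with compounds at room temperature; reaction started with fluorescent substrate, 50 nM final. Fluorescence read kinetically at 0 and 10 min; buffer-only wells as negative control.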
# WRN inhibitor – qHTS for Inhibitors of WRN Helicase | Bifunctional 3'-5' exonuclease/ATP-dependent helicase WRN (Homo sapiens), Q14191 | WRN helicase unwinding, fluorescent forked duplex, kinetic | Potency, µM (top dose mostly 114 µM), for the others: at the top dose activity change, negative = inhibition, actives largely listed as inhibitors | 0.46% of 360,000 active | AID 651768, 2012; also: potency is read from the fitted curve at half-maximal effect; % is scaled to controls: 0 for no effect and ±100 for the full control effect; nearly all actives have a fitted effect of over 55% in size
#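 Enzyme (20 nM final) and test compound sit together 15 min at room temperature before substrate addition. Substrate is a single-forked duplex oligonucleotide (100 nM) labelled with fluorophore and quencher, with 2 mM ATP; helicase unwinding raises red fluorescence, read kinetically.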
# Pol kappa inh – qHTS for Inhibitors of Polymerase Kappa | DNA polymerase kappa (Homo sapiens), Q9UBT6 | 0.53% of 400,000 active | AID 588579, 2011 | purified Pol kappa, fluorescent DNA synthesis assay, 10 min | Potency, µM (doses to about 107 µM), for the others: at the highest dose activity, negative = inhibition, usual class: inhibitors; also: potency is read from the fitted curve at half-maximal effect; % is scaled to controls: 0 for no effect and ±100 for the full control effect
# Target sequence (Q9UBT6 whole entry, looked up): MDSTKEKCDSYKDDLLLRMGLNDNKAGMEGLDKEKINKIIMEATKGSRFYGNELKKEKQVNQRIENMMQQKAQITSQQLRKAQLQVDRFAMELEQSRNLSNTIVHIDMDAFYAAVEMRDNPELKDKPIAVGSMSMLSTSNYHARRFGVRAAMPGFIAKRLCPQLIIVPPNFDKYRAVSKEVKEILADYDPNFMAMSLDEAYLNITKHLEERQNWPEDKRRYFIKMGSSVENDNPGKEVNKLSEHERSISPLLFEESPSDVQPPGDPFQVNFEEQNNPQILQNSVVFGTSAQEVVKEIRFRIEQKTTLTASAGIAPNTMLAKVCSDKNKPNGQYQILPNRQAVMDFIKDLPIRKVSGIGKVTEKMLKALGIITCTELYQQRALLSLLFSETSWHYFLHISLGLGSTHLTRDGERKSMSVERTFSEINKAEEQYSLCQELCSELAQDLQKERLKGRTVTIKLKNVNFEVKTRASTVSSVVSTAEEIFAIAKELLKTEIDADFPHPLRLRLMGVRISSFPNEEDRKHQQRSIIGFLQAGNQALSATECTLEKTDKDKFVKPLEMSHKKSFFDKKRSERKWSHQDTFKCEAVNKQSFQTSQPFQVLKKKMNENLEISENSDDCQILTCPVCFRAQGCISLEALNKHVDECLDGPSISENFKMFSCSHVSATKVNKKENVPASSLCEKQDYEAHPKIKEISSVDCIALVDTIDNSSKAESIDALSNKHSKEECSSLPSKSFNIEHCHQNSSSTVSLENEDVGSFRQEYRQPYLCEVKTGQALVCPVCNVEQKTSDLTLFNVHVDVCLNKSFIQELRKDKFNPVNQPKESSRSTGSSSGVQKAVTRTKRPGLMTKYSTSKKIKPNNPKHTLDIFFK
#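 Readout: fluorescence, taken kinetically at 0 and 10 min. Conditions: 10 nM Pol kappa, 15 min RT compound preincubation, 50 nM substrate final. Controls: enzyme-free buffer wells.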
# POLB inh – qHTS Assay for Inhibitors of DNA Polymerase Beta; Pol beta primer extension/strand displacement, fluorescence kinetic; Potency, µM (titrated, usually from 114 µM), for the others: at the highest dose activity change, negative = inhibition, usual class: inhibitors; 1.3% of 340,000 active; AID 485314, 2010; also: potency is read from the fitted curve at half-maximal effect; % is scaled to controls: 0 for no effect and ±100 for the full control effect
#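 Curves were derived by four-parameter Hill fits of normalized qHTS data. The kinetic fluorescent primer-extension read was taken at 0 and 10 min after 50 nM substrate, following a 15 min room-temperature preincubation of 10 nM enzyme with compounds.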
# The depositor's hits bear a star; ? = inconclusive; · = not tested or not shown; [ ] = remark or other dose. Most compounds without a hit are left out; they make up all but 2.8% or so of the library. Unless noted, calls follow the shape of the dose curve; as a rule, active = well fitted curve in the direction sought with a large enough effect; inconclusive = small, poorly fitted or top-dose-only effect, or another doubt; inactive = no such curve, though single readings can be large; an effect the other way counts as inactive or inconclusive.
SMILES,PI5P4Ka inh,Pol eta inh,Pol iota inh,WRN inhibitor,Pol kappa inh,POLB inh
CC(C)(C)C#CC(CCc1ccccc1)OS(N)(=O)=O (stereo unspecified),·,·,·,·,·,-2.0%
COC(=O)[C@]12CCCCC=C1N(Cc1ccco1)C(=O)[C@H](CC(=O)NCc1cccc3ccccc13)C2,-8.1,·,·,-5.3%,·,·
C#CCOCCOCCOCCNc1nc(N2CCN(C(=O)CCCCCCCCCCNC(=O)[C@@H](CCSC)n3cc(CCO)nn3)CC2)nc(N2CCN(C(=O)CCCCCCCCCCNC(=O)[C@H](CCSC)n3cc(CCO)nn3)CC2)n1,6.4,-10.3%,-0.2%,-2.6%,8.1%,·
O=C(Nc1ccc(Nc2ccccc2)cc1)c1ccccc1,-0.1,-15.3%,-6.9%,-13.7%,8.8%,·
NS(=O)(=O)c1ccc(-c2ccc(/C=N/NC(=O)c3ccc([N+](=O)[O-])cc3)o2)cc1,0.4,4.3%,-2.8%,-4.5%,-9.3%,-17.4%
COC(=O)c1c(-c2cc(OC)c(OC)c(OC)c2)c2ccc(OCc3ccccn3)cc2c(=O)n1-c1ccc(N)cc1,·,-10.5%[57.1 µM],-4.3%[58.9 µM],·,·,11.2%[57.1 µM]
O=C(NCc1ccco1)C1CN(S(=O)(=O)c2ccccc2)CCN1S(=O)(=O)c1ccccc1 (stereo unspecified),·,4.9%,?,0.4%[11.6 µM],1.8%,-1.0%
Cc1ccc(NC(=O)c2ccc3c(c2)NC(=O)c2ccccc2S3)c(Cl)c1,·,-24.9%,79.4µM*,·,8.6%,?
CC1CCCN(C(=O)CSc2c3c(nc4cc(Cl)ccc24)CCCC3)C1 (stereo unspecified),·,-10.3%,-3.0%,·,-16.4%,1.2%
O=C(Cc1coc2cc3c(cc12)CCC3)OCc1cc(=O)n2c(n1)sc1ccccc12,?,10µM*,?,-19.7%[57.1 µM],89.1µM*,10µM*
Cc1ccc(C)c(CNS(=O)(=O)c2c(C(=O)N3CCCC3)c(C)n(C)c2C)c1,2.1,7.8%,-13.8%,-0.8%,-21.3%,2.4%
O=S(=O)(Nc1c(O)ccc2ccccc12)c1cccc2ccccc12,-12.0,-10.3%,92.0%,22.4µM*,-5.4%,·
O=c1cc(-c2ccc(O)cc2)oc2cccc(O)c12,·,·,·,·,-9.0%[19.4 µM],·
COc1ccc(NC(=O)CCS(=O)(=O)c2ccc3c(c2)oc(=O)n3C)cc1,-28.4,?,50.1µM*,-4.0%[11.6 µM],-24.1%,?
O=C(Nc1ccc2nc(-c3ccco3)c(-c3ccco3)nc2c1)N1CCCCCC1,·,10µM*,3.16µM*,12.6µM*,7.08µM*,2.24µM*
Cc1cc(S(=O)(=O)C(CNC(=O)COc2ccccc2)c2cccs2)ccc1F (stereo unspecified),·,6.5%,-19.5%,·,-1.8%[60.1 µM],1.7%
Cc1ccc(NC(=O)CSc2nc(-c3cccs3)nc3cc(=O)[nH]n23)cc1C,·,-18.5%,89.1µM*,·,-42.0%,50.1µM*
O=C(Nc1ccc(S(=O)(=O)Nc2nccs2)cc1)c1cc(-c2ccccc2)nc2ccccc12,-24.7,89.1µM*,66.0%,-8.2%[11.6 µM],-18.5%,-5.2%
CNC(=O)c1ccsc1NC(=O)c1sc2ccccc2c1Cl,-0.6,?,?,-21.8%,?,14.1µM*
O=C(COc1ccc2oc(-c3ccco3)cc(=O)c2c1)N1CCCCC1,-15.4,-27.1%,?,-0.7%,-3.5%,?
N#CC1=C2SCN(Cc3ccco3)CN2C(=O)CC1c1cccc2ccccc12 (stereo unspecified),-59.8*,-15.2%,?,-27.0%,-25.4%,44.7µM*
COc1cccc(NC(=O)COC(=O)c2ccc(S(=O)(=O)NCc3ccco3)cc2)c1,-6.7,8.91µM*,?,-15.4%[57.1 µM],?,?
CCOC(=O)c1ccc(N2N=C(C)/C(=C/C=C/c3ccco3)C2=O)cc1,-11.1,-14.4%,?,-1.9%,-24.7%,?
Cc1ccc(C)c(OCCn2ccnc2)c1,-4.4,31.6µM*,39.8µM*,-24.5%,79.4µM*,10µM*
CC(C)c1ccc(NC(=O)Cn2c(=O)n(CC3CCC(C(=O)NCCc4ccccc4)CC3)c(=O)c3ccccc32)cc1 (stereo unspecified),·,-13.7%,23.5%,·,-10.8%,0.9%
SMILES,PI5P4Ka inh,Pol eta inh,Pol iota inh,WRN inhibitor,Pol kappa inh,POLB inh
CCOc1ccc(-c2n[nH]c(C)c2-c2ccccc2OC)c(O)c1,1.6,-17.5%,-2.3%,-4.5%[57.1 µM],-12.7%,-9.2%
CC(C)CCNC(=O)C1CCN(S(=O)(=O)c2ccc3c(c2)CC(C)N3C(=O)C2CCC2)CC1 (stereo unspecified),4.3,-10.0%,-1.7%,-5.7%,2.7%,56.2µM*
COc1cc(/C=C2\S/C(=N/S(=O)(=O)c3ccc(C)cc3)NC2=O)c([N+](=O)[O-])cc1OC,-4.8,0.9%,38.6%,7.7%,-5.5%,6.8%
O=C(Nc1ccc(F)cc1)C1CCN(S(=O)(=O)c2cccc3nonc23)CC1,-10.6,-18.4%,45.4%,-4.7%[57.1 µM],-2.2%,2.3%
N#C/C(C(=O)Nc1ccc(Cl)cc1)=C(/S)Nc1ccccc1,-87.1*,?,17.4%,6.4%,10.7%,0.1%
COc1cc(-c2nnc(SCC(=O)c3ccccc3)o2)cc(OC)c1OC,·,3.1%,-5.1%,-14.3%,-14.0%,23.0%
Cn1c(O)c(/C=C2\C=Nc3ccccc32)sc1=Nc1ccc(C(=O)O)cc1,-65.6*,?,?,-1.2%,3.4%,-0.1%
CN1/C(=C/C=C(C#N)C#N)C=Cc2ccccc21,-0.3,-2.2%,79.4µM*,42.6%[11.6 µM],1.9%,-3.6%
CN(c1ccc(Cl)cc1)c1cc(=O)n(C)c2ccccc12,-2.0,-10.1%,5.8%,-1.3%,-7.5%,-28.9%
Cc1ccc(N2C(=O)N(CC(=O)N3c4ccccc4CC3C)C(=O)C2C)cc1 (stereo unspecified),9.5,?,32.6%,4.5%,0.4%,·
Cc1oc(C)c2c(=O)ccc3c(c12)OC(N)=C(C#N)C3c1ccc(F)cc1 (stereo unspecified),?,?,?,-34.0%,?,20µM*
CCOc1ccc(N2C(=O)c3n[nH]c(-c4cccs4)c3C2c2cccc(F)c2)cc1 (stereo unspecified),·,·,12.6µM*,·,0.7%,8.3%
Nc1ccc(N(CCO)CCO)cc1,-0.6,-20.1%,2.82µM*,-29.7%,-40.8%,17.8µM*
Cc1ccc(SCC(=O)NCCc2ccc(F)cc2)cc1,2.2,-18.0%,33.8%,1.3%,-5.8%,24.3%
